# APOBEC3A inh – APOBEC3A ssDNA deaminase inhibitors, primary screen, selectivity assay for APOBEC3G inhibitor project, biochemical, FAM/TAMRA oligo cleavage fluorescence; recombinant A3A, FAM/TAMRA ssDNA deamination fluorescence; inhibition, % at 20 µM; actives 0.41% (n = 330,000); AID 493011, 2011;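 active = at least 40% inhibition at 20 µM here, with at most 30% in a related deaminase screen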;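 also: plate controls were A3A with DMSO for no effect and wells lacking A3A enzyme for full effect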
# Target sequence (P31941 whole entry, looked up): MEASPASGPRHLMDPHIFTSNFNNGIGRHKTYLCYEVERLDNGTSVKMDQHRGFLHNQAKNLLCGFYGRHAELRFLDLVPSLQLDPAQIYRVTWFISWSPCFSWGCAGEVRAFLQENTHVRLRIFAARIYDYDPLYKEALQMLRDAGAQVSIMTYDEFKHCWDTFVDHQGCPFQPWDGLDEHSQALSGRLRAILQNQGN
# ALR inh – inhibitors of human ALR sulfhydryl oxidase, primary screen, biochemical, H2O2 detection, HRP-luminol luminescence, single point. FAD-linked sulfhydryl oxidase ALR (Homo sapiens), P55789. purified ALR, DTT oxidation. inhibition, % (test concentration not listed). actives 3.8% (n = 290,000). AID 485317, 2010;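 active = mean replicate inhibition above about 79%, with every replicate also reaching it, limit read from the data; inconclusive = only one of the two criteria met; inactive = mean below limit and not every replicate reaching it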
# Target sequence (P55789 whole entry, looked up): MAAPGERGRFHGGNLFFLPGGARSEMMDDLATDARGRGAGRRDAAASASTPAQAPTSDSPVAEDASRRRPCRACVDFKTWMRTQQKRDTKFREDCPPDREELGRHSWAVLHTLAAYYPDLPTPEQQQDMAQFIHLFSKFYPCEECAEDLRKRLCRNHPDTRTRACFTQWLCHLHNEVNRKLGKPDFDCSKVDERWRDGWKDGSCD
# rCAG binder – binders of r(CAG) RNA repeats, primary screen, biochemical, fluorescence; inhibition, % at 3 µM; AID 651821, 2012; r(CAG) RNA repeat, TO-PRO-1 dye displacement fluorescence; actives 1.3% (n = 370,000);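 active = inhibition above the plate cutoff, the mean of all test compounds on that plate plus 3 SD, cut at about 35% in these data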;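 also: 0% = DMSO alone and 100% = 100 µM mitoxantrone as full dye displacement; higher means more dye released from RNA so lower well fluorescence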
# APOBEC3G inh – APOBEC3G DNA deaminase inhibitors, primary screen, biochemical, fluorescence, single-stranded DNA substrate, uHTS; inhibition, % at 20 µM; recombinant A3G, ssDNA deamination FAM/TAMRA fluorescence; actives 0.28% (n = 330,000);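 active = inhibition of at least 40% at 20 µM, with no more than 30% in the related APOBEC3A deaminase screen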;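 also: plate controls were DMSO wells with A3G for no effect and wells lacking A3G enzyme for full effect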
# aDG glyco act – activators of alpha-DG glycosylation, primary screen, uHTS, Pro5-aDG cells, AlphaScreen; alpha-DG glycosylation AlphaScreen (IIH6); 0% Pro5, 100% B10-LARGE cell signal; activation, % at 10 µM; actives 0.22% (n = 360,000); AID 624168, 2012;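 active = activation of at least 8% versus controls, or a plate z-score of at least 8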;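 also: Pro5 are CHO cells carrying HIG-tagged alpha-DG that lacks glycosylation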
# PHOSPHO1 inh – PubChem AID 1565; recombinant PHOSPHO1, absorbance phosphatase assay; actives 1.1% (n = 290,000); inhibition, % at 13.3 µM; Phosphoethanolamine/phosphocholine phosphatase (Homo sapiens), Q8TCT1; in the data active = inhibition above about 60%
# Active calls of the source: *; ? = inconclusive; · = no result shown. This is a sample that favours compounds with a hit; in the whole collection about 5.4% have one here.
SMILES,APOBEC3A inh,ALR inh,rCAG binder,APOBEC3G inh,aDG glyco act,PHOSPHO1 inh
CC(=O)Oc1ccc2c(=O)c(Oc3ccccc3)c(C)oc2c1OC(C)=O,-2,100*,6,-9,1,1
CC(=O)NCc1ccc(C(=O)CSc2nnc(C3CC3)n2C2CC2)cc1,-6,78*,2,-9,0,·
O=C1Nc2ccccc2C(=O)N2CCCCC12 (configuration not stated),2,2,1,-3,0,20
C=CCn1c(N)c(C(=O)NCC2CCCO2)c2nc3ccccc3nc21 (configuration not stated),-5,44,2,-1,0,6
CCOc1ccc(/C=N/n2nnnc2N)cc1O,1,·,2,8,0,62*
CCOC(=O)C1CCCN(S(=O)(=O)c2ccc(S(=O)(=O)N(CC)CC)cc2)C1 (configuration not stated),1,·,-5,-5,7.4*,29
COC(=O)[C@]12C[C@H](CC(=O)NCCCN3CCCC3=O)C(=O)N(CCc3ccc(OC)c(OC)c3)C1=C[C@H](C1CCCC1)O[C@@H]2C,·,·,-1,·,·,·
COc1ccc(S[C@]2(C(=O)NC(C)C)CC(=O)N[C@@H]2c2ccc(OC)cc2)cc1,·,·,0,·,·,·
Cc1cc(C)c2c(-n3cccc3)c(C(=O)NNS(=O)(=O)c3ccc(Br)cc3)sc2n1,-1,88*,32,-6,0,-18
Cn1nnnc1SCc1ccc(C(=O)Nc2nccs2)cc1,6,99*,-3,0,0,-3
CCOC(=O)C1=CCN(S(=O)(=O)c2ccccc2Br)C1c1ccc(Cl)cc1 (configuration not stated),·,·,5,·,·,·
COc1ccc(NC(=O)C2(C)CCN2Cc2csc3ccccc23)cc1OC (configuration not stated),·,·,4,·,0,·
COc1ccc(C(=O)Nc2ccc(C3CC3(Cl)Cl)cc2)cc1 (configuration not stated),5,4,-2,1,2,71*
CC(=O)Nc1ccc2c(CSc3nnc(N)s3)cc(=O)oc2c1,-31,·,7,-10,0,69*
O=C(c1ccccc1)c1coc2c1C(=O)c1ccccc1C2=O,-5,-5,2,-4,5,-83
Cn1ccnc1/C(=N\NC(=O)c1ccccc1)c1cccc([N+](=O)[O-])c1,-1,96*,-3,-5,0,28
COc1ccc(CCNC(=O)c2ccc3c(c2)NC(=O)C(C(C)C)N3)cc1OC (configuration not stated),-6,4,-1,-9,0,17
O=C(N/N=C/c1cccc(Oc2ccccc2)c1)c1ccncc1,4,-2,-2,-5,1,4
Cc1cccc(S(=O)(=O)N2CCC[C@H]2C(=O)N2CCC[C@@H]2C(=O)NCc2ccccc2)c1,·,·,-2,·,·,·
Cc1ccc(NC(=O)CSCC(=O)NC2=NCCS2)cc1,-3,98*,-1,-2,0,·
O=C(O)c1cccc(-n2c(/C=C/c3ccccc3)nc3ccccc3c2=O)c1,0,78*,30,-1,0,11
O=C(CCN1CCCC1)c1cccs1,-3,98*,0,-4,0,27
COc1ccc(-c2cc(NC(=O)Cc3c(C)[nH]c4ccccc34)ccc2Nc2cccnc2)cc1OC,·,·,16,·,·,·
Cc1cccc(Nc2nc3c(s2)CCCC3)c1,·,96*,-2,·,0,-18
COc1ccc(-c2c(C(F)(F)F)[nH]n3c(=O)cc(-c4ccccc4)nc23)cc1,23,-12,38*,-6,0,37
SMILES,APOBEC3A inh,ALR inh,rCAG binder,APOBEC3G inh,aDG glyco act,PHOSPHO1 inh
COc1ccc(-c2cnc(C(N)=O)c(=O)[nH]2)cc1,·,·,1,·,0,·
CC(C)[C@H](NS(=O)(=O)c1ccccc1)C(=O)OCC(=O)NC(=O)c1cccn1C,-2,17,9,-10,0,1
Cc1ccc2nc(SCC(=O)c3cc(C)n(C)c3C)[nH]c2c1,-5,?,7,-7,0,71*
O=C(CCNc1cccc(Cl)c1)c1ccco1,-5,97*,0,-4,0,-53
O=C1C=C(Nc2ccc(O)cc2)CC(c2ccco2)C1 (configuration not stated),-1,99*,9,-4,0,-29
CCNc1ccc(S(=O)(=O)N(C)C)cc1NCC(=O)Nc1ccccc1F,-5,99*,-2,-7,0,-12
CCCCCN1CCCCC(NC(=O)c2ccc(C)cc2)C1=O (configuration not stated),·,·,-3,·,·,·
COC(=O)[C@H](N[C@H](/C=C/c1ccccc1)[C@@H](O)Cc1ccccc1)c1ccccc1,·,·,1,·,·,·
CCCCCCCCN1C(=O)[C@@H](CC(=O)N2CCN(C(=O)C3CC3)CC2)C[C@@]2(C(=O)OC)C1=C[C@H](C1CCCC1)O[C@@H]2C,·,·,8,·,·,·
CC(=O)c1ccc(S(=O)(=O)N2CCN(C(=O)C(=O)c3cccc(C(F)(F)F)c3)CC2)cc1,·,·,1,·,·,·
Cn1c(/C=C/c2cccc([N+](=O)[O-])c2)c([N+](=O)[O-])c(=O)n(C)c1=O,-4,98*,-1,-3,0,30
COC(=O)C[C@@H]1CC[C@H]2[C@H](COc3ccc(NC(=O)c4ccc(OC)cc4)cc3C(=O)N2C)O1,·,·,2,·,·,·
Nc1cc(N)nc(SCC(=O)c2ccccc2)n1,0,99*,6,0,0,42
OC(COCc1cccs1)CN1CCN(c2cccc(Cl)c2)CC1 (configuration not stated),-3,91*,-7,-10,0,2
O=C(Nc1ccc(O)cc1)c1ccccc1OCc1ccccc1,-2,?,7,-3,0,24
COc1cc(/C=N/NC(=O)Cc2csc(N3CCOCC3)n2)cc(OC)c1O,4,99*,-3,4,0,8
C=CCn1c(COc2ccc(F)cc2)nnc1SCC(=O)N1CC(=O)Nc2ccccc21,4,-6,-8,-3,0,74*
